From PubChem BioAssay AID1159580 (chemical genetic matrix, 2015)
The whole screen tested about 5,500 compounds, of which about 2,000 (36%) were called active. Another 18% or so got no clear call; they are omitted. Rule as the data show it: active = normalized growth mostly below about 0.91 (no sharp cut-off); inconclusive = no clear call, values can overlap the other calls; inactive = mostly above about 0.92. This is one part of the list.

Experiment: chemical genetic growth profiling, strain panel (AID 1159580);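 also: tested at 20 µM; growth read once vehicle control cultures reached saturation at 30 °C; 1 = growth at the plate median or of vehicle wells; lower values mean less growth of the strain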
Conditions: S. cerevisiae deletion strains, growth OD

Measured: normalized growth

CCC(C)[C@H]1O[C@]2(C=C[C@@H]1C)C[C@@H]1C[C@@H](C/C=C(\C)[C@@H](OC3C[C@H](OC)C(O[C@H]4C[C@H](OC)[C@@H](O)[C@H](C)O4)[C@H](C)O3)[C@@H](C)/C=C/C=C3\CO[C@@H]4[C@H](O)C(C)=C[C@@H](C(=O)O1)[C@]34O)O2 (some centres not stated)
active: locus YKR001C, strain vps1, stronger effect = lower value 0.253 | locus YLL026W, stronger effect = lower value 0.886 | locus YLR039C, strain RIC1, stronger effect = lower value 0.274 | locus YLR058C, strain SHM2, stronger effect = lower value 0.881 | locus YLR221C, strain rsa3, stronger effect = lower value 0.832 | locus YLR258W, strain gsy2, stronger effect = lower value 0.849 | locus YLR262C, strain YPT6 (second series), stronger effect = lower value 0.418 | locus YLR262C, strain YPT6, stronger effect = lower value 0.214 | locus YLR268W, strain sec22, stronger effect = lower value 0.695 | locus YLR320W, strain mms22, stronger effect = lower value 0.828 | locus YLR330W, strain CHS5, stronger effect = lower value 0.893 | locus YLR342W, strain FKS1 (second series), stronger effect = lower value 0.452 | locus YLR342W, strain FKS1, stronger effect = lower value 0.681 | locus YLR418C, strain cdc73, stronger effect = lower value 0.824 | locus YMR205C, strain PFK2, stronger effect = lower value 0.77 | locus YMR307W, strain GAS1, stronger effect = lower value 0.323 | locus YNL071W, strain lat1, stronger effect = lower value 0.824 | locus YNL153C, strain GIM3, stronger effect = lower value 0.821 | locus YNL233W, strain BNI4, stronger effect = lower value 0.849 | locus YNL307C, strain MCK1, stronger effect = lower value 0.46 | locus YOR069W, strain VPS5, stronger effect = lower value 0.92 | locus YOR070C, strain gyp1, stronger effect = lower value 0.837 | locus YOR184W, strain ser1, stronger effect = lower value 0.698 | locus YOR270C, strain vph1, stronger effect = lower value 0.59 | locus YOR290C, strain snf2, stronger effect = lower value 0.864 | locus YPL051W, strain arl3, stronger effect = lower value 0.676 | locus YPL055C, strain LGE1, stronger effect = lower value 0.627 | locus YPL106C, strain sse1, stronger effect = lower value 1.38 [resistant] | locus YPR163C, strain tif3, stronger effect = lower value 0.897 | locus YPR167C, strain met16, stronger effect = lower value 0.862 | strain wtn01, stronger effect = lower value 0.76
inactive: locus YJR043C, strain POL32, stronger effect = lower value 0.932 | locus YJR066W, strain TOR1, stronger effect = lower value 0.973 | locus YJR075W, strain HOC1, stronger effect = lower value 0.906 | locus YKL009W, strain mrt4, stronger effect = lower value 1.01 | locus YKL068W, stronger effect = lower value 0.995 | locus YKL085W, strain MDH1 (second series), stronger effect = lower value 0.981 | locus YKL085W, strain MDH1, stronger effect = lower value 0.981 | locus YKL160W, strain elf1, stronger effect = lower value 0.969 | locus YKR026C, strain gcn3, stronger effect = lower value 0.996 | locus YKR091W, strain srl3, stronger effect = lower value 0.989 | locus YLL001W, strain dnm1, stronger effect = lower value 0.983 | locus YLL041C, strain sdh2, stronger effect = lower value 0.98 | locus YLR027C, strain aat2, stronger effect = lower value 0.936 | locus YLR102C, strain apc9, stronger effect = lower value 1.02 | locus YLR113W, strain HOG1, stronger effect = lower value 0.975 | locus YLR357W, strain rsc2, stronger effect = lower value 1.03 | locus YLR370C, strain arc18, stronger effect = lower value 0.985 | locus YLR371W, strain rom2, stronger effect = lower value 1.03 | locus YLR384C, strain iki3, stronger effect = lower value 1.02 | locus YML016C, strain PPZ1, stronger effect = lower value 1 | locus YML032C, strain rad52, stronger effect = lower value 0.915 | locus YML120C, strain ndi1, stronger effect = lower value 0.955 | locus YML124C, strain tub3, stronger effect = lower value 1.01 | locus YMR058W, strain fet3, stronger effect = lower value 1 | locus YMR078C, strain ctf18, stronger effect = lower value 0.98 | locus YMR125W, strain sto1, stronger effect = lower value 1.03 | locus YMR129W, stronger effect = lower value 0.996 | locus YMR223W, strain ubp8, stronger effect = lower value 0.953 | locus YMR231W, strain pep5, stronger effect = lower value 0.984 | locus YNL067W, strain RPL9B, stronger effect = lower value 0.904 | locus YNL183C, strain NPR1, stronger effect = lower value 0.926 | locus YNL209W, strain ssb2, stronger effect = lower value 0.937 | locus YNL248C, strain rpa49, stronger effect = lower value 0.926 | locus YNL250W, strain rad50, stronger effect = lower value 1.02 | locus YNL271C, strain bni1, stronger effect = lower value 1.01 | locus YNL298W, strain CLA4, stronger effect = lower value 1.04 | locus YNL322C, strain KRE1 (second series), stronger effect = lower value 0.935 | locus YNR049C, strain mso1, stronger effect = lower value 0.987 | locus YNR052C, strain pop2, stronger effect = lower value 0.952 | locus YOL012C, strain htz1 0.305 | locus YOL147C, strain pex11, stronger effect = lower value 0.935 | locus YOR001W, strain rrp6, stronger effect = lower value 1 | locus YOR061W, strain CKA2, stronger effect = lower value 0.891 | locus YOR080W, strain dia2, stronger effect = lower value 0.997 | locus YOR083W, strain WHI5, stronger effect = lower value 0.901 | locus YOR106W, strain vam3, stronger effect = lower value 0.984 | locus YOR136W, strain idh2, stronger effect = lower value 0.936 | locus YOR144C, strain elg1, stronger effect = lower value 0.97 | locus YOR231W, strain MKK1, stronger effect = lower value 0.945 | locus YOR265W, strain rbl2, stronger effect = lower value 0.98 | locus YOR316C, strain cot1, stronger effect = lower value 1.01 | locus YPL078C, strain atp4, stronger effect = lower value 0.982 | locus YPL240C, strain hsp82, stronger effect = lower value 0.931 | locus YPL256C, strain CLN2, stronger effect = lower value 0.955 | locus YPR119W, strain clb2, stronger effect = lower value 1.02 | locus YPR141C, strain kar3, stronger effect = lower value 0.997
